The other results are listed elsewhere or left out. A call without a number means that no potency is given here. Results filed as inconclusive are left out. The source made the active and inactive calls. Calls come from the whole dose curve; as a rule, active = well fitted inhibition curve with a large enough effect; inconclusive = small, poorly fitted or top-dose-only effect; inactive = flat fitted curve, though single readings scatter.

The record followed here is PubChem BioAssay (NCATS).
Potency is the fitted concentration of half-maximal effect.

The test can be described thus: qHTS Assay for Inhibitors of Fructose-1,6-bisphosphate Aldolase from Giardia Lamblia: Mammalian cellular toxicity (AID 2786).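 Note: compound exposure lasted 48 h before reading; nearly all actives have a fitted effect of over 60% in size.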 The conditions noted are these: mammalian cell viability counter-screen; series mostly up to 57.5 µM. The text has this:
NIH Chemical Genomics Center [NCGC]
NIH Molecular Libraries Probe Production centers Network [MLPCN]
Assay Provider: Osnat Herzberg, University of Maryland
The objective of this project is to obtain compounds that inhibit Giardia lamblia growth. G. lamblia is a human pathogen which afflicts impoverished nations; it is the most common cause of outbreaks of diarrhea in the United States. During the course of our study of potential drug targets in Giardia, we have identified the Class II (Zn2+ functions in electrophilic catalysis) fructose-1,6-bisphosphate aldolase (FBPA) as an excellent candidate for drug targeting. FBPA is a key glycolytic pathway enzyme, essential for G. lamblia survival. The human FBPA belongs to the Class I aldolases, which have a different substrate binding site structure and a radically different catalytic mechanism (employing a lysine-Schiff base intermediate). Therefore, affinity-based or mechanism-based inhibitors of the Giardia FBPA are expected not to interfere with the catalytic function of the human FBPA.
A glyceraldehyde-3-phosphate dehydrogenase/triose phosphate isomerase/NAD/arsenate coupled assay was adapted to the 1536-well HTP format for use in the primary screen. This was done by coupling it to a diaphorase/resazurin/resorufin reaction that can be monitored by fluorescence (excitation, 544 nm; emission, 590 nm). Compounds identified in this screen will be further evaluated by coupling the glycerol-3-phosphate/triose phosphate isomerase/NADH assay to a phenazine methosulfate/tetranitroblue tetrazolium color reaction. False positives due to the dehydrogenases and diaphorase inhibition will be eliminated, and selectivity assay will triage inhibitors of mammalian triose phosphate isomerase and the Class I FBPA. G. lamblia FBPA inhibitors identified by the in vitro analyses will be examined for growth inhibition of Giardia trophozoites, and for cytotoxicity in human cells.
This assay addresses whether hits in the primary screen are cytotoxic to mammalian cells, using Chinese hamster ovary cells as a surrogate.
2uL/well media was dispensed per well into 1536-well white solid-bottom plates using Multidrop Combi dispenser. Subsequently, 23 nL/well compound solutions or DMSO controls were dispensed to the assay plates via a pintool workstation. The Chinese hamster ovary (CHO) cells were grown in T225 flasks to 70% confluence under a standard cell culture condition (ATCC), detached with 0.25% Trypsin/EDTA, and seeded at 250 cells/well in 5uL medium (Dulbecco's Modified Eagle Medium, 10% fetal bovine serum, 1x penicillin/streptomycin). The plates were incubated at 37 °C with 5% CO2 and 95% humidity for 48 hours, and then ATP content was measured following the addition of 4uL/well of ATPlite reagent and a 20 min incubation on a ViewLux plate reader.
Keywords: Fructose-bisphosphate aldolase, FBPA , Giardia lamblia , Giardia, HTS, Inhibitors
Background: Quantitative high-throughput screening tests each substance at several concentrations.
Turning to `C=CCNC(=S)/N=c1/ccccn1Cc1ccccc1`, the Potency result was “inactive”. Then `O=C(CN1C(=O)COc2ccccc21)Nc1ccc(F)cc1`, with “inactive”. As for `CN1CCN(CCCCOc2ccccc2-c2ccccc2)CC1`, the entry is “inactive”; as for `O=S(=O)(c1ccc(NC(=S)NN=C(C2CC2)C2CC2)cc1)N1CCOCC1`, “inactive”.

For the molecule `CCN(CC(=O)Nc1ccc(S(=O)(=O)N2CCCC2)cc1)CC(=O)Nc1cccc(OC)c1`, the Potency entry is “inactive”. Then `O=[N+]([O-])c1cc([N+](=O)[O-])c2cccnc2c1O`, with “inactive”; and `COc1ccccc1CN1CCN(Cc2cc(OC)c(OC)cc2OC)CC1`, with “inactive”. As to `C=C(C)CNC(=S)N/N=C/c1ccccc1OCC(=O)O`, the Potency result was “inactive”. On to `CCc1ccc2c(c1)C1(NN=C(c3ccccc3)S1)C(=O)N2` (stereo not given), for which the Potency is 25.1 µM (active). Then `Cc1csc(NC(=O)CN2CCCCCC2)n1`, with “inactive”; and `O=C(Nc1nnc(-c2ccco2)o1)c1ccc(S(=O)(=O)N2CCOCC2)cc1`, with “inactive”. For the molecule `COc1cc(CN2CCN(Cc3ccc(C)cc3)CC2)c([N+](=O)[O-])cc1OC`, the Potency entry is “inactive”. Take `Cc1ccc(OCCCCc2c(C)n[nH]c2C)cc1`: the Potency result was “inactive”. As for `COCCN(C(=S)Nc1ccccc1OC)C1CCN(C(C)C)CC1`, the entry is “inactive”; as for `CNC(=S)N/N=C/c1ccc(N2CCOCC2)s1`, “inactive”; as for `Cc1cc(C)nc(N/N=C/c2ccc([N+](=O)[O-])o2)n1`, “inactive”. Turning to `Cn1nnc(NC(=S)NC(=O)c2ccccc2)n1`, the Potency result is “inactive”.

Take `Cn1c(=O)[nH]c(=O)c2c1[nH]c(=S)n2Cc1ccccc1`: the Potency result was “inactive”.

Turning to `CCS(=O)(=O)c1cc([N+](=O)[O-])c(Sc2ccccc2N)s1`, the Potency result was “inactive”. As for `Cc1nc2ccc(NC(=S)N3CCC(C)CC3)cc2nc1C`, the entry is “inactive”; as for `Clc1cccc(CN2COc3c(cc(Cl)c4cccnc34)C2)c1`, 20 µM (active). Then `Cc1cc(C)c2c(=O)[nH]c(SCC(=O)Nc3ccc(Br)cc3)nc2n1`, with “inactive”; and `CN(C)CCOc1ccc(Cl)cc1C(C)(C)C`, with “inactive”; and `CC(=O)NC1CCN(CC(=O)Nc2nccs2)CC1`, with “inactive”. Then `CC1CCCN(S(=O)(=O)c2ccc(C(=O)Nc3nnc(-c4ccncc4)o3)cc2)C1` (stereo not given), with “inactive”; and `O=C(Nc1ccccc1Cl)O/N=C(/c1ccccc1)c1ccccn1`, with “inactive”; and `O=c1[nH]c(=S)[nH]c2[nH]c(=S)[nH]c12`, with “inactive”. Regarding `O=C(NC(=S)Nc1ncccn1)c1ccccc1Br`, the Potency entry was “inactive”. Then `O=[N+]([O-])c1ccc2nc(-c3ccccn3)[nH]c2c1`, with 25.1 µM (active); and `C/C(=N\NC(N)=S)c1cccnc1`, with “inactive”; and `CN1C(=O)/C(=C\c2ccc(-c3ccccc3)o2)SC1=S`, with “inactive”.

`O=c1nc(N/N=C/c2ccco2)cn[nH]1`: the Potency entry was “inactive”. Then `Oc1[nH]c2ccc(Br)cc2c1N=Nc1nn[nH]n1`, with “inactive”.

As for `COC(=O)CC1=NN(c2nc(C)cc(C)n2)C(=O)C1`, the Potency result was “inactive”.

Turning to `O=C(N/N=C/c1ccccn1)c1cccnc1`, the Potency result is “inactive”. As for `CCN1CCc2c(C#N)c(NCc3ccccc3)nc(NCCO)c2C1`, the entry is “inactive”; as for `O=C(CN1CCN(Cc2ccccc2)CC1)Nc1ccc(F)c(F)c1`, “inactive”.

As for `CSc1n[nH]c(=S)n1N`, the Potency result is “inactive”.

`C=CCc1cc(C)ccc1OCCCn1ccnc1`: the Potency entry is “inactive”. As for `Oc1ccc2ccccc2c1N=Nc1nccs1`, the figure is 10 µM (active).
